Source: PubChem BioAssay
Where “and” joins values, the source holds several entries; their conditions need not be identical. Equal values may be shown once. Calls of active or inactive are those of the source. Cut-off read from the data, not from the text of the source, unless noted: active = inhibition above about 80%; inactive = the rest.

How the values were obtained:
[1] = LFS_MB_P medulloblastoma growth inhibition, cell-based, chromothripsis tumors, cisplatin or BGB combos (AID 1671449); settings: LFS_MB_P medulloblastoma cells;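 note: cells exposed for 96 hours; 0% = vehicle DMSO and 100% = killing by high DMSO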
[2] = HDN33 neuroblastoma growth inhibition, cell-based, chromothripsis tumors, cisplatin or BGB combos (AID 1671450); settings: HDN33 neuroblastoma cells, stronger effect = higher value;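 note: cells exposed to compound for four days; 0% = vehicle DMSO and 100% = cell killing by high DMSO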
[3] = ICB984 medulloblastoma cell growth inhibition, synergistic combos for chromothripsis tumors, cisplatin or BGB combos (AID 1671451; call rule not given here;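 note: cells exposed for 96 hours before readout; 0% = vehicle DMSO and 100% = killing by high DMSO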); settings: ICB984 medulloblastoma cells, drug combinations, stronger effect = higher value
[4] = LFS_MB_1R medulloblastoma cell growth inhibition, synergistic combos for chromothripsis tumors, cisplatin or BGB combos (AID 1671452); settings: LFS_MB_1R medulloblastoma cells, stronger effect = higher value;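 note: cells exposed for 96 hours before readout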
[5] = HTB85 osteosarcoma cell growth inhibition, synergistic combos for chromothripsis tumors, BGB or cisplatin IC20 combos (AID 1671453); settings: HTB85 osteosarcoma cells, drug combinations, stronger effect = higher value;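 note: cells exposed for 96 hours before readout; 0% = vehicle DMSO and 100% = high DMSO killing control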
[6] = CRL2098 osteosarcoma cell growth inhibition, synergistic combos for chromothripsis tumors, BGB or cisplatin IC20 combos (AID 1671454); settings: CRL2098 osteosarcoma cells, drug combinations, stronger effect = higher value;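 note: cells exposed for 96 h before readout; 0% = vehicle DMSO and 100% = killing by high DMSO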
[7] = HD-MB03 medulloblastoma cell growth inhibition, synergistic combos for chromothripsis tumors, BGB or cisplatin IC20 combos (AID 1671455; in the data active = inhibition above about 83%;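 note: 0% = vehicle DMSO and 100% = high DMSO as cytotoxic control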); settings: HD-MB03 medulloblastoma cells, stronger effect = higher value
[8] = UWB1.289 ovarian carcinoma cell growth inhibition, synergistic combos for chromothripsis tumors, BGB or cisplatin combos (AID 1671456); settings: UWB1.289 ovarian carcinoma cells, stronger effect = higher value;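 note: cells exposed to compound for four days; 0% = vehicle DMSO and 100% = killing by high DMSO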
[9] = LFS_MB_2R medulloblastoma cell growth inhibition, synergistic combos for chromothripsis tumors, cisplatin combos (AID 1671457); settings: LFS_MB_2R medulloblastoma cells, stronger effect = higher value;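 note: cells exposed to compound for four days before readout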
[10] = MDA-MB-436 breast carcinoma cell growth inhibition, synergistic combos for chromothripsis tumors, BGB or cisplatin combos (AID 1671458; call rule not given here;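 note: cells exposed for 96 hours; 0% = vehicle DMSO and 100% = killing by high DMSO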); settings: MDA-MB-436 breast carcinoma growth inhibition, drug combinations, stronger effect = higher value
[11] = UWB1.289_BRCA1 ovarian cancer growth, cell-based, BGB or cisplatin combinations (AID 1671459); settings: UWB1.289 BRCA1 ovarian carcinoma, drug combinations, stronger effect = higher value
[12] = human astrocyte viability loss, single and combined drugs, cytotoxicity control for chromothriptic childhood tumor combination screen, cell-based, BGB or cisplatin IC20 combos (AID 1671460); settings: Human astrocytes, drug combinations, stronger effect = higher value;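 note: cells exposed to compounds for 96 hours before viability readout; 0% = vehicle and 100% = killing control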
[13] = growth inhibition of BT084 medulloblastoma cells, cell-based, ICGC_MB145, cisplatin and BGB IC40 combos (AID 1671461); settings: drug combinations, stronger effect = higher value;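 note: cells exposed to drugs for 96 hours; 0% = vehicle DMSO and 100% = high DMSO full killing control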
[14] = growth inhibition of RCMB18 medulloblastoma cells, cell-based, cisplatin and BGB IC40 combos (AID 1671462); settings: stronger effect = higher value;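 note: cells exposed to compound for four days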
[15] = growth inhibition of CRL1545 osteosarcoma cells, cell-based, cisplatin and BGB IC20 combos (AID 1671464); settings: stronger effect = higher value;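 note: cells exposed to compound for 96 hours before readout; 0% = vehicle DMSO and 100% = high DMSO killing control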
[16] = at 0.5 µM, stronger effect = higher value
[17] = measured here: combination with BGB IC20, at 0.005 µM
[18] = measured here: combination with BGB IC40, at 0.005 µM
[19] = measured here: combination with BGB IC40, at 0.05 µM
[20] = measured here: combination with cisplatin, at 0.5 µM, stronger effect = higher value
[21] = measured here: combination with cisplatin, at 5 µM, stronger effect = higher value
[22] = measured here: with BGB IC20 combination, at 0.5 µM
[23] = measured here: with cisplatin IC20 combination, at 0.5 µM
[24] = measured here: 5 uM single agent, at 5 µM
[25] = measured here: combination with cisplatin, at 0.5 µM
[26] = measured here: combination with cisplatin, at 5 µM
[27] = measured here: with BGB IC20, at 0.5 µM
[28] = measured here: with BGB IC20, at 5 µM
[29] = measured here: with cisplatin IC20, at 0.5 µM
[30] = measured here: with cisplatin IC20, at 5 µM
[31] = measured here: combination with BGB at IC20, at 0.5 µM
[32] = measured here: combination with cisplatin at IC20, at 0.5 µM
[33] = measured here: combo with BGB at IC20, at 0.5 µM
[34] = measured here: combo with cisplatin at IC20, at 0.5 µM
[35] = measured here: inhibition with BGB combination, at 0.05 µM
[36] = measured here: inhibition with cisplatin combination, at 0.05 µM
[37] = measured here: BGB combination, at 0.5 µM
[38] = measured here: BGB combination, at 5 µM
[39] = measured here: cisplatin combination, at 0.5 µM
[40] = measured here: cisplatin combination, at 5 µM
[41] = BGB combination, concentration series, at 5 µM
[42] = cisplatin combination, concentration series, at 5 µM
[43] = measured here: combo with BGB IC20, at 0.5 µM
[44] = measured here: combo with cisplatin IC20, at 0.5 µM
[45] = cisplatin combination, at 0.5 µM
[46] = measured here: BGB IC40 combination 0.05 uM, at 0.05 µM
[47] = measured here: BGB IC40 combination, at 0.05 µM

In the case of CCC1(O)C(=O)OCc2c1cc1n(c2=O)Cc2cc3cc(O)ccc3nc2-1 (stereo unspecified), the inhibition [1, 16] is reported as -23.8% (inactive), the inhibition [1, 17] is reported as -39% and the inhibition [1, 18] is reported as -64.3%. For the same compound, the inhibition [1, 19] was -39.2%, the inhibition [1, 20] was -28.8% and the inhibition [1, 21] was 80.4%. For the same compound, the inhibition ([2]; BGB combo, at 5 µM) was 96.2%, the inhibition ([2]; at 0.5 µM) was 75% (inactive) and the inhibition ([2]; cisplatin combo, at 5 µM) was 94.5%. The inhibition [2, 22] was 83.6%, the inhibition [2, 23] was 67.2% and the inhibition ([2]; single agent, at 5 µM) was 96%. The inhibition ([3]; BGB IC20 combo, at 0.005 µM) was -7.43%, the inhibition ([3]; BGB IC40 combo, at 0.005 µM) was -6.67% and the inhibition ([3]; BGB IC40 combo, at 0.05 µM) was 96.1%. The inhibition ([3]; at 0.5 µM) was -15.7% (inactive), the inhibition ([3]; cisplatin combo, at 0.05 µM) was 96.4% and the inhibition ([3]; cisplatin combo, at 0.5 µM) was -28.1%. The inhibition ([3]; cisplatin combo, at 5 µM) was -59%, the inhibition [3, 24] was -24.3% and the inhibition ([4]; at 0.5 µM) was 46% (inactive). For the same compound, the inhibition [4, 19] was -11.8%, the inhibition [4, 25] was 91.8% and the inhibition [4, 26] was 84.6%. For the same compound, the inhibition ([5]; at 0.5 µM) was 98% (active), the inhibition [5, 27] was 97.4% and the inhibition [5, 28] was 98%. For the same compound, the inhibition [5, 29] was 97.8%, the inhibition [5, 30] was 99.5% and the inhibition ([5]; single agent, at 5 µM) was 99.6%. For the same compound, the inhibition ([6]; at 0.5 µM) was 43.5% (inactive), the inhibition [6, 31] was 62.2% and the inhibition [6, 32] was 19%. For the same compound, the inhibition ([7]; at 0.5 µM) was 98.3% (active), the inhibition [7, 33] was 98% and the inhibition [7, 34] was 98.2%. The inhibition ([8]; at 0.5 µM) was 83.6% (active), the inhibition [8, 35] was 5.35% and the inhibition [8, 36] was 7.19%. The inhibition ([9]; at 0.5 µM) was -2.53% (inactive), the inhibition [9, 25] was 28.3% and the inhibition [9, 26] was 65.3%. For the same compound, the inhibition ([10]; at 0.5 µM) was 65.8% (inactive), the inhibition [10, 37] was 59% and the inhibition [10, 38] was 70.2%. For the same compound, the inhibition [10, 39] was 63.8%, the inhibition [10, 40] was 80.3% and the inhibition [11, 41] was 95.1%. The inhibition ([11]; at 0.5 µM) was 89% (active), the inhibition [11, 42] was 102% and the inhibition ([12]; at 0.5 µM) was 73.4% (inactive). For the same compound, the inhibition [12, 43] was 82.6%, the inhibition [12, 44] was 57.6% and the inhibition ([13]; at 0.5 µM) was 1.31% (inactive). For the same compound, the inhibition [13, 45] was 54.4%, the inhibition ([13]; cisplatin combination, at 5 µM) was -68.1% and the inhibition [13, 46] was -44.1%. For the same compound, the inhibition ([13]; single agent, at 5 µM) was -0.722%, the inhibition ([14]; at 0.5 µM) was 24% (inactive) and the inhibition ([14]; cisplatin combo, at 5 µM) was 79.3%. The inhibition [14, 47] was -9.73%, the inhibition [14, 25] was 24.7% and the inhibition ([14]; single agent, at 5 µM) was 49.8%. The inhibition ([15]; at 0.5 µM) was 74.6% (inactive), the inhibition [15, 22] was 87.6% and the inhibition [15, 23] was 67.5%. For the same compound, the inhibition ([15]; single agent, at 0.05 µM) was 14.1% and the inhibition ([15]; single agent, at 5 µM) was 99.4%.
With CNc1cc(-c2cccc(Cl)c2Cl)nc(N)n1 the inhibition [1, 16] was -8.18% (inactive) and -26.7% (inactive), the inhibition [1, 17] was 12.7% and 6.36% and the inhibition [1, 18] was -26.9% and -34.5%. For the same compound, the inhibition [1, 19] was -17.6% and -7.49%, the inhibition [1, 20] was -22.4% and -20% and the inhibition [1, 21] was -7.76% and -6.35%. The inhibition ([2]; BGB combo, at 5 µM) was 48.2% and 55.5%, the inhibition ([2]; at 0.5 µM) was -17.8% (inactive) and -6.13% (inactive) and the inhibition ([2]; cisplatin combo, at 5 µM) was 48.9% and 48.7%. For the same compound, the inhibition [2, 22] was -27.7% and -11%, the inhibition [2, 23] was -24.8% and -0.815% and the inhibition ([2]; single agent, at 5 µM) was 76.2% and 85.6%. For the same compound, the inhibition ([3]; BGB IC20 combo, at 0.005 µM) was -21.8% and -29.5%, the inhibition ([3]; BGB IC40 combo, at 0.005 µM) was -56.1% and -31.8% and the inhibition ([3]; BGB IC40 combo, at 0.05 µM) was -22.7% and -34.1%. For the same compound, the inhibition ([3]; at 0.5 µM) was -44.2% (inactive) and -25.3% (inactive), the inhibition ([3]; cisplatin combo, at 0.05 µM) was -27.5% and -41.1% and the inhibition ([3]; cisplatin combo, at 0.5 µM) was -72.1% and -45.6%. For the same compound, the inhibition ([3]; cisplatin combo, at 5 µM) was -47.7% and -22.7%, the inhibition [3, 24] was -10.2% and -10.7% and the inhibition ([4]; at 0.5 µM) was -34.6% (inactive) and -4.83% (inactive). For the same compound, the inhibition [4, 19] was -68.3% and -4.85%, the inhibition [4, 25] was -61.7% and -26.6% and the inhibition [4, 26] was -37.7% and -6.6%. The inhibition ([5]; at 0.5 µM) was -10% (inactive) and -11.4% (inactive), the inhibition [5, 27] was -16.2% and -6.99% and the inhibition [5, 28] was 35.9% and 44.4%. For the same compound, the inhibition [5, 29] was -19.3% and -24.6%, the inhibition [5, 30] was 46.5% and 52.3% and the inhibition ([5]; single agent, at 5 µM) was 86.8% and 87.8%. For the same compound, the inhibition ([6]; at 0.5 µM) was -44.3% (inactive) and -58.9% (inactive), the inhibition [6, 31] was -56.3% and -39.2% and the inhibition [6, 32] was -66.3% and -96.2%. The inhibition ([7]; at 0.5 µM) was 7.62% (inactive) and 7.36% (inactive), the inhibition [7, 33] was 6.39% and 25.3% and the inhibition [7, 34] was 10.3% and -5.76%. For the same compound, the inhibition ([8]; at 0.5 µM) was -17.7% (inactive) and -11.8% (inactive), the inhibition [8, 35] was -38.9% and -10.5% and the inhibition [8, 36] was -22.8% and -21.6%. The inhibition ([9]; at 0.5 µM) was -20.6% (inactive) and -7.54% (inactive), the inhibition [9, 25] was -10.7% and -19.4% and the inhibition [9, 26] was -1.17% and -0.403%. The inhibition ([10]; at 0.5 µM) was -4.77% (inactive) and 5.99% (inactive), the inhibition [10, 37] was -12.3% and -2.46% and the inhibition [10, 38] was 12% and 36.8%. For the same compound, the inhibition [10, 39] was -5.91% and 6.1%, the inhibition [10, 40] was 53.8% and 59% and the inhibition [11, 41] was 25.6% and 35%. For the same compound, the inhibition ([11]; at 0.5 µM) was -10.5% (inactive) and -13.3% (inactive), the inhibition [11, 42] was 31% and 30.9% and the inhibition ([12]; at 0.5 µM) was -0.46% (inactive) and -4.98% (inactive). For the same compound, the inhibition [12, 43] was -4.03% and -6.91%, the inhibition [12, 44] was 5.16% and -6.91% and the inhibition ([13]; at 0.5 µM) was -12.1% (inactive) and 5.54% (inactive). For the same compound, the inhibition [13, 45] was -10.6% and -1.11%, the inhibition ([13]; cisplatin combination, at 5 µM) was 8.87% and -169% and the inhibition [13, 46] was 37% and -7.52%. For the same compound, the inhibition ([13]; single agent, at 5 µM) was 37.7% and 19.1%, the inhibition ([14]; at 0.5 µM) was -17.1% (inactive) and -8.27% (inactive) and the inhibition ([14]; cisplatin combo, at 5 µM) was -4.48% and -9.87%. The inhibition [14, 47] was -4.59% and 4.5%, the inhibition [14, 25] was -16.3% and -34.1% and the inhibition ([14]; single agent, at 5 µM) was -7.05% and 22%. The inhibition ([15]; at 0.5 µM) was -60.9% (inactive) and -11.4% (inactive), the inhibition [15, 22] was -68.8% and -40.3% and the inhibition [15, 23] was -56.9% and 1.42%. For the same compound, the inhibition ([15]; single agent, at 0.05 µM) was -40.9% and -9.94% and the inhibition ([15]; single agent, at 5 µM) was 58.9% and 60.8%.
